Bioassay records (PubChem)
FMDV RLuc: shows antiviral activity in FMDV Renilla assay | actives 0.32% (n = 120,000) | AID 1745857 | FMDV replicon cells, Renilla luciferase signal | Potency, µM (top dose mostly 57.5 µM), for the others: at the top dose activity change, negative = inhibition, actives largely listed as inhibitors; further: nearly all actives have a fitted effect of over 55% in size
FMDV FLuc: FMDV antiviral activity by firefly signal; actives 0.23% (n = 120,000); Potency, µM (doses to about 57.5 µM), for inactives: at the top dose activity change, negative = inhibition, usual class: inhibitors; FMDV antiviral cell assay, firefly luciferase signal; AID 1745856; further: nearly all actives have a fitted effect of over 60% in size
Active calls of the source: *; ? = inconclusive; [ ] = remark or other dose. Shown are actives, neighbours in structure and some others; about 0.51% of the full set was active somewhere. The call rests on the fitted dose curve. On the % scale 0 is the no-effect control and ±100 the full control effect; potency means the concentration at half of the fitted maximal effect.

SMILES	FMDV RLuc	FMDV FLuc
COc1ccc(C(=O)/C=C/c2ccccc2OCC#N)c2ccccc12	25.1µM*	?
COCCn1c(SCc2nc(-c3cccc(C(F)(F)F)c3)no2)nc2ccsc2c1=O	-14.8%	-15.8%
Cc1nc(CN2CCN(S(=O)(=O)c3ccccc3Cl)CC2)cs1	-4.8%	-11.0%
CC(C)COc1ccccc1C1CC(=O)Nc2cc3c(cc21)OCO3 (stereo unspecified)	12.6µM*	?
CCCOc1cccc(C(=O)Nc2ccc(-c3cc4ccccc4oc3=O)c(C)c2)c1	-14.2%	3.0%
O=C(NNC(=S)NC(=O)c1ccc(F)cc1)c1ccc(Cl)cc1	4.3%	60.5%
CC(O)c1ccc(-c2ccc(CNc3nnnn3C)o2)cc1 (stereo unspecified)	14.5%	12.4%
Cc1ccc(C)c(NC(=O)CCc2c(C)[nH]n(-c3ccc(F)cc3)c2=O)c1	0.3%	4.7%
O=S(=O)(Nc1nc2ccccc2nc1Nc1cccc(F)c1)c1cccc(Cl)c1	3.98µM*	3.55µM*
c1ccc(CNC2CCCCC2)cc1	0.0%	58.9%
O=C(/C=C/N1CCC(CCCC2CCN(/C=C/C(=O)C(F)(F)F)CC2)CC1)C(F)(F)F	10µM*	?
Nc1nccnc1C(=O)NCc1ccc(CN2CCCCC2)cc1	0.0%	0.0%
O=S(=O)(Nc1cccc(C(F)(F)F)c1)c1ccc(-c2cnc(C3CC3)o2)cc1	-90.5%	?
O=C(Nc1ccc(F)c(F)c1)c1cc(S(=O)(=O)C2CCS(=O)(=O)C2)ccc1F (stereo unspecified)	-21.2%	-5.5%
COC(=O)c1ccc(NS(=O)(=O)c2ccc(-n3cccn3)cc2)cc1	45.6%	5.2%
CC(C)(C)c1ccc(NC(=O)c2cccc(CN3CCCC3=O)c2)cc1	28.2µM*	?
Oc1ccc(Cl)cc1C=NCc1ccccc1C(F)(F)F	1.6%	4.4%
CCCn1c(-n2nc(C)cc2C)nc2c1c(=O)n(CCc1ccccc1)c(=O)n2C	?	-24.5%
CCn1c(SCC(=O)Nc2ccccc2C(=O)OC)nc2ccsc2c1=O	8.7%	-12.3%
COc1ccc(NC(=O)CSc2nc3nc(C)cc(C)n3n2)cc1	-17.5%	8.8%
COc1ccc(-c2onc(C)c2C)cc1S(=O)(=O)N(C)Cc1ccco1	?	31.6µM*
N#Cc1ccccc1CON=C1CCC2(CC1)OCCO2	15.8%	193.3%
Cc1cc(NC(=O)C2CC2)sc1C(=O)NCc1ccc(Cl)cc1Cl	26.1%	-1.0%
Cc1cc2oc(=O)cc(CN3CCCCCC3)c2cc1C(C)C	5.5%	12.7%
CCc1nn2c(=O)cc(CNc3ccccc3NC(=O)c3ccccc3)nc2s1	-2.2%	6.8%
SMILES	FMDV RLuc	FMDV FLuc
Cc1cc(N2CCOCC2)nc(Nc2ccc(NC(=O)c3ccccc3)cc2)n1	-17.9%	-21.0%
O=C(Nc1nc(-c2ccc(Cl)cc2Cl)cs1)C1CCN(C(=O)c2ccco2)CC1	35.5µM*	?
COc1ccc(-c2nnc(SCc3cc(=O)c4cc(C)cc(C)c4[nH]3)n2C)cc1	3.98µM*	?
CCc1c(C)sc2c1CCN(C(=O)Nc1ccccc1C(=O)OC)C2c1ccc(F)cc1 (stereo unspecified)	3.4%	-13.8%
CCc1c(C)sc(NC(=O)C(F)(F)C(F)(F)C(F)(F)F)c1C#N	10µM*	?
Cn1nc(C(=O)N2CCOCC2)cc1C(=O)Nc1ccc(F)c(F)c1	-8.7%	45.3%
CN1CCN(c2ccc(C#N)cn2)CC1	15.2%	0.1%
CCCCOc1ccc(C(=O)NCCc2csc(-c3ccc(OC)cc3)n2)cc1	11.2µM*	12.6µM*
O=c1[nH]c(-n2cccc2)c(-c2c(-c3ccc4ccccc4c3)[nH]c3[nH]c(=O)[nH]c(=O)c23)c(=O)[nH]1	-5.3%	3.9%
CN(Cc1ccccc1)c1oc(-c2cccc(Cl)c2)nc1C#N	30.3%	21.2%
Cc1ccccc1-n1c(/C=C/c2ccc(O)cc2)nc2ccccc2c1=O	?	8.0%
COc1ccc2cc(/C=C(/C#N)c3nc4ccccc4[nH]3)ccc2c1	10µM*	225.2%
O=C(O)c1ccc(-c2ccco2)cc1	-1.7%	2.2%
Cc1ccc(Cl)cc1-n1nnc(-c2nsc(NC(=O)c3ccccc3Cl)n2)c1C	-15.4%	111.5%
COc1cc(/C=C/c2nc(C#N)c(N(C)C)o2)cc(OC)c1OC	-11.7%	3.7%
c1ccc(CNc2nc(Nc3ccccc3)nc3ccccc23)cc1	12.6µM*	?
CCN(CC)S(=O)(=O)c1ccc(-c2nc(C#N)c(NC3CC3)o2)cc1	72.2%	-3.9%
CSc1ccc(Cl)c(C(=O)N2CCN(Cc3cc(=O)n4ccsc4n3)CC2)c1	3.3%	2.9%
O=C(CSc1nnnn1C1CCCC1)NC(c1ccc(F)cc1)c1cccs1 (stereo unspecified)	27.1%	-5.5%
COc1ccc(C(=O)Nc2ccc3nc(SCC(=O)N(C)c4ccccc4)sc3c2)cc1	28.2µM*	?
CCc1c(C)sc(NC(=O)C(F)(F)C(F)(F)C(F)(F)C(F)(F)F)c1C#N	25.1µM*	22.4µM*
c1ccc(Nc2c3c(nc4ccccc24)CCC3)cc1	-24.0%	-11.6%
Oc1c(Br)cc(Cl)cc1Cc1cc(Cl)cc(Br)c1O	3.55µM*	?
CC(C)NC(=O)/C(C#N)=C\c1cccc(/C=C(/C#N)C(=O)NC(C)C)c1	-33.9%	28.2µM*
Cc1nc2cc(NC(=O)c3cccc(Cl)c3)ccc2o1	-28.4%	0.0%
SMILES	FMDV RLuc	FMDV FLuc
Cc1cc(/C=C/C(=O)c2cccs2)cc(C)c1O	28.3%	134.6%
N#Cc1ccc(N2CCC(C(=O)Nc3ccc(S(=O)(=O)N4CCCC4)cc3)CC2)nc1	47.2%	0.0%
Cc1csc2nc(-c3cccc(NC(=O)c4cccc(F)c4)c3)cn12	12.6µM*	-4.3%
CC(C)=CCNc1ncnc2c1ncn2[C@@H]1O[C@H](CO)[C@@H](O)[C@H]1O	9.1%	5.6%[11.5 µM]
CCOCCOc1cccc(N)c1	-3.0%	-5.2%
Cc1ccc(N)c(O)c1	-1.8%	138.9%
COc1ccc(NC(=O)CCCS(=O)(=O)c2nc(-c3ccc(OC)c(OC)c3)cc(C(F)(F)F)n2)cc1OC	-7.4%	28.2µM*
COc1ccc(CC(=O)NC(C)c2nnc(SCC(=O)c3ccc(Cl)cc3Cl)n2C)cc1 (stereo unspecified)	21.4%	-8.7%
Cc1occc1C(=O)Nc1nc(CC(=O)Nc2ccccc2)cs1	-3.9%	0.0%
O=c1cc(CCl)c2ccc3ccccc3c2o1	7.5%	16.8%
Fc1ccc(C=Nc2cccc3c(N=Cc4ccc(F)cc4)cccc23)cc1	-13.4%	31.5%
COc1ccc(CCNCc2ccc(Br)cc2)cc1	12.6µM*	0.0%
CCOC(=O)Cn1nc(C)c(NC(=O)COc2ccc(Cl)cc2C)c1C	10µM*	?
Cc1cccc(OCc2nc3c4c(ncn3n2)OC2=C(C(=O)CCC2)C4c2ccco2)c1C (stereo unspecified)	?	20µM*
CC(=O)c1cn(CCOc2cccc3ccccc23)c2ccccc12	12.6µM*	?
O=C(/C=C/c1cccc(Br)c1)c1cccc(O)c1	46.3%	125.8%
Cc1ccsc1-c1nc(-c2ccc3c(c2)CCO3)cs1	46.1%	193.3%
CCOc1ccc(-c2nc(CS(=O)Cc3cc(C)ccc3C)cs2)cc1OC (stereo unspecified)	7.6%[1.06 µM]	6.0%
COc1ccc(-c2csc3ncnc(N4CCN(Cc5ccccc5)CC4)c23)cc1	-6.9%	14.8%
COc1ccc2[nH]c(=O)c(COC(=O)c3ccc(F)cc3)cc2c1	-3.5%	8.8%
